TbREL1 primary: TbREL1 RNA ligase inhibitors, primary screen, biochemical, FRET fluorescence; RNA-editing ligase 1, mitochondrial (Trypanosoma brucei brucei), P86926; TbREL1 RNA ligation; inhibition, % at 9.66 µM; actives 0.49% (n = 89,000); AID 1117264, 2014;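 active = inhibition above the mean inhibition across all screened compounds plus 3 SD, cut at about 11% in these data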;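 note: 0% = plate median of test wells and 100% = NSC42067 control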
TbREL1 confirm: TbREL1 RNA ligase inhibitors, confirmation, biochemical, FRET fluorescence, triplicate; shares compounds with TbREL1 primary; inhibition, % at 9.66 µM; actives 37% (n = 390); AID 1117282, 2014; TbREL1 RNA ligation;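 active = mean inhibition across replicates above a set limit taken from the earlier primary screen, cut at about 11% in these data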;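 note: 0% = REL1 with substrate and DMSO and 100% = REL1 plus control inhibitor NSC42067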
* = called active by the depositor. Only a selection was taken, and hits are over-represented in it overall.

SMILES | TbREL1 primary | others
O=S(=O)(c1cc(Cl)cc(Cl)c1)N1Cc2cc(N3CCOCC3)ccc2-n2nncc2C1 | 3.3
N#CCCn1cc(C(=O)Nc2ccc([N+](=O)[O-])cc2)c(-c2ccccc2)n1 | -2.1
CCCCn1c(NC(=O)c2ccco2)c(C(=O)OCC)c2nc3ccccc3nc21 | 34.1* | TbREL1 confirm=45.0*
CCCCn1c(N)c(C(=O)OCCOC)c2nc3ccccc3nc21 | 3.8
N#CCCn1cc(C(=O)Nc2ccc(F)cc2)c(-c2ccc([N+](=O)[O-])cc2)n1 | 11.3* | TbREL1 confirm=4.0
CCCCOCCCn1c(N)c(C(=O)OCCOC)c2nc3ccccc3nc21 | 0.2
O=C(NC1CC1)c1cn(Cc2ccccc2)nc1-c1ccccc1 | -0.6
COc1ccc(-c2ccc3c(c2)CNCc2cnnn2-3)cc1 | 1.8
Oc1ccccc1-[n+]1c(-c2ccccc2)cc(-c2ccccc2)c(O)c1-c1ccccc1 | -2.3
Cc1ccccc1-c1ccc2c(c1)CNCc1cnnn1-2 | -1.5
CC(C)CC1C(C#N)=C(N)Oc2c1c(=O)oc1ccccc21 (centres undefined) | -0.7
CCOC(=O)CC1c2ccccc2-n2nncc2CN1C (centres undefined) | 5.4
CN1C(=O)[C@@]23C[C@]4(c5c[nH]c6ccccc56)c5ccccc5N(S(=O)(=O)c5ccccc5)[C@@H]4N2C(=O)[C@@H]1SS3 | 5.2
Cc1cccc(N2CCC3(CC2)C(=O)NC(=O)NC3=O)c1 | -4.8
Cc1ccccc1CN1Cc2cnnn2-c2ccccc2C1C#N (centres undefined) | 11.3* | TbREL1 confirm=4.4
